For 27 compounds, growth results are on record in PubChem BioAssay (NCI).

Holding throughout (assay): NCI-60 one-dose screen, 48 h (100 = growth as untreated, 0 = no growth, -100 = all killed)
Holding throughout (conditions): 10 µM

Assay [1] has as its system DU-145 prostate.
Assay [2] concerns K-562 leukemia.
Assay [3] deals with MALME-3M melanoma.
Assay [4] relates to MDA-MB-231 breast.
Assay [5] relates to RXF 393 renal.
Assay [6] concerns SF-268 CNS.
The subject of assay [7] is SF-295 CNS.
Assay [8] has as its system SF-539 CNS.
Assay [9] has as its system UACC-257 melanoma.
Assay [10] has as its system M14 melanoma.

Molecules are shown by their SMILES. Compounds without any hit were thinned out: in the full panel of roughly 83,000, 20% have a hit.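 Interpretation: 100, growth as untreated; towards 0, rising growth inhibition; 0, no net growth; 0 to -100, cell death. Compounds scoring below 10 were considered active.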 Unmarked numbers belong to inactive results. Activity calls are given as the source filed them.

As for `O=C1/C=C/[C@@H](O)[C@@H]2C[C@@H](O)C[C@H]2/C=C/CCC[C@H](CCc2ccc(NC(=S)Nc3ccc4c(c3)C(=O)OC43c4ccc(O)cc4Oc4cc(O)ccc43)cc2)O1`, the growth was 17.4% in assay [1]; 13.5% in assay [2]; -1.26% (active) in assay [3]; -88.7% (active) in [4]; -30.2% (active) in [5]; 12.8% in assay [6]. Besides, the growth in assay [7] is 22.2%; in assay [8], 29.4%; in assay [9], 0.525% (active); in assay [10], 10.9%.
Take `CCOC(=O)c1cc(C(=O)c2cc(OC)cc(OC)c2)n2nc(C)ccc12`: the growth in [1] is 21.9%; in assay [2] it was 10.3%; in assay [3] it was 74.3%; in [4] it was 52.6%; in assay [5] it was 13.6%; in assay [6] it was 62.4%. In addition, the growth in assay [7] was 23.9%; in assay [8], 3.84% (active); in [9], 59.5%; in [10] it was 11.4%.
For `Nc1ccn(Cc2nnc(CCC(=O)c3nc4ccccc4[nH]3)o2)c(=O)n1`, the growth was 98.4% in assay [1]; 79.8% in assay [2]; 90.9% in assay [3]; 87.3% in [4]; 98.5% in [5]; 95.8% in [6]. The growth in assay [7] is 79.8%; in [8] it was 86.8%; in assay [9] it was 101%; in assay [10] it was 89.8%.
Consider `CC(C)(C)OC(=O)N1CCc2c(sc3ncnc(N/N=C/c4cccc(Br)c4)c23)C1`, for which the growth in [1] was 62.4%; in assay [2] it was 19.3%; in [3], 66.9%; in [4], 49.9%; in [5], 63.5%; in [6], 63.9%. The growth in assay [7] is 64.7%; in assay [8] it was 53.3%; in [9] it was 80.8%; in assay [10] it was 43%.
Regarding `Nc1nc(-c2ccc(Cl)cc2)cc(-c2cc3ccccc3oc2=O)n1`, the growth is 106% in assay [1]; 114% in [2]; 80% in [3]; 93.9% in assay [4]; 112% in assay [5]; 104% in [6]. Besides, the growth in assay [7] was 89.1%; in assay [8], 117%; in [9], 132%; in assay [10], 95.3%.
In the case of `O=C1CSC(=S)N1/N=C/c1ccc(Cl)s1`, the growth was 109% in [1]; 105% in [2]; 103% in [3]; 99.4% in assay [4]; 108% in assay [5]; 91.9% in assay [6]. The growth in assay [7] is 100%; in assay [8], 95.1%; in [9] it was 110%; in assay [10], 107%.
On to `CN1CCN(CCC(=O)Nc2cccc(-n3cc(-c4ccncc4)c(-c4ccc(Cl)c(O)c4)n3)c2)CC1`, for which the growth in [1] was 25.8%; in assay [2] it was 12.8%; in assay [3], 47.6%; in assay [4], -72% (active); in [5], 30%; in [6], 50.8%. Also, the growth in [7] is 19.3%; in assay [8], -4.71% (active); in assay [9], 46.3%; in assay [10], 12.3%.
As to `CC(C)N(CCOc1ccc(-c2nc3sccn3c2-c2ccnc(S(C)(=O)=O)n2)cc1)C(C)C`, the growth is 99.9% in assay [1]; 62.9% in [2]; 102% in [3]; 75.4% in [4]; 93.2% in [5]; 96.3% in assay [6]. Also, the growth in [7] was 108%; in [8], 95.4%; in [9], 78.4%; in [10], 112%.
Take `COc1cc(-c2nn(-c3cccc(NC(=O)NCCNC(=O)c4cccc(C(F)(F)F)c4)c3)cc2-c2ccncc2)ccc1Cl`: the growth in [1] was 48.9%; in [2], 8.57% (active); in [3] it was 52.6%; in assay [4], 41.4%; in assay [5], 15.3%; in assay [6], 41.8%. The growth in [7] is 6.79% (active); in assay [8] it was 22.2%; in assay [9], 51%; in assay [10], 15.3%.
Take `O=C1CCn2c1c(O)c1ccccc1c2=O`: the growth in assay [1] is 114%; in [2], 130%; in assay [3] it was 124%; in [4] it was 115%; in [5], 111%; in assay [6] it was 114%. In addition, the growth in assay [7] is 97.2%; in assay [8], 113%; in assay [9] it was 99.8%; in assay [10], 107%.
With `COc1ccccc1-n1c(-c2sc(NC(C)=O)nc2C)n[nH]c1=S`, the growth in [1] was 119%; in [2], 101%; in assay [3], 104%; in assay [4], 106%; in assay [5], 107%; in assay [6], 94.9%. For the same compound, the growth is 83.2% in [7], 103% in [8], 114% in [9] and 98.8% in assay [10].
Take `C(=N\Nc1ncnc2sc3c(c12)CCNC3)/c1cccc2ccccc12`: the growth in assay [1] was 100%; in assay [2], 2.84% (active); in [3] it was 92.6%; in assay [4] it was 66%; in [5], 85%; in assay [6], 97.5%. Besides, the growth in assay [7] was 104%; in assay [8], 85.8%; in [9], 104%; in [10] it was 95%.
Turning to `COc1cc2c(Nc3ccc(-c4ccc(N)cc4)cc3)ncnc2c(OC)c1OC`, the growth in [1] was 34.9%; in assay [2], 11%; in assay [3], 36.5%; in assay [4] it was 56.9%; in assay [5], 103%; in assay [6] it was 52.6%. Further, the growth in [7] is -33.2% (active); in assay [8], 17.5%; in assay [9] it was 43.8%; in [10], 13.8%.
In the case of `NS(=O)(=O)Oc1ccc(-c2ccc3sccc3c2)cc1`, the growth in assay [1] was 104%; in assay [2], 96.9%; in assay [3] it was 106%; in assay [4], 90%; in assay [5] it was 100%; in assay [6], 102%. For the same compound, the growth in assay [7] was 97.2%; in assay [8] it was 98.9%; in assay [9], 104%; in assay [10], 100%.
In the case of `CCOC(=O)C1=CSC2=NC3=C(CCC/C3=C\c3cc(OC)c(OC)c(OC)c3)C(c3cc(OC)c(OC)c(OC)c3)N12` (stereo not given), the growth in [1] was 8.85% (active); in assay [2], 38.7%; in [3], 74.6%; in [4] it was 74.2%; in assay [5], 32.7%; in [6] it was 33.3%. Besides, the growth is 55.8% in assay [7], 49.9% in [8], 58.1% in [9] and 16.9% in assay [10].
In the case of `O=C(CCc1nnc2sc(-c3cc(O)c(O)c(O)c3)nn12)c1nc2ccccc2[nH]1`, the growth in [1] was 112%; in assay [2], 8.3% (active); in assay [3], 103%; in assay [4], 102%; in assay [5], 115%; in [6] it was 113%. The growth in assay [7] is 82.8%; in assay [8], 80%; in assay [9], 110%; in [10], 105%.
In the case of `Cc1ccc(/C=C2/C(=O)N(C)c3ccc(S(=O)(=O)Nc4ccc(C(C)(C)C)cc4)cc32)s1`, the growth in assay [1] is 87.3%; in assay [2] it was 79.8%; in [3], 57.6%; in assay [4], 35.2%; in assay [5], 41.8%; in assay [6], 67.4%. Besides, the growth is 88% in [7], 23% in assay [8], 85.7% in assay [9] and 83.1% in assay [10].
With `CS(=O)(=O)c1nccc(-c2c(-c3cccc(OCCc4ccccc4)c3)nc3sccn23)n1`, the growth is 108% in assay [1]; 95.5% in [2]; 102% in assay [3]; 93.7% in assay [4]; 118% in assay [5]; 106% in assay [6]. Besides, the growth was 109% in assay [7], 103% in [8], 101% in assay [9] and 114% in [10].
With `O=C(CCl)Oc1ccc(OC(=O)CCl)cc1`, the growth in assay [1] is 88.6%; in assay [2] it was 93.6%; in assay [3], 88.4%; in [4] it was 81.1%; in assay [5] it was 109%; in [6], 93.8%. The growth is 108% in [7], 72.8% in assay [8], 89.1% in [9] and 85.9% in assay [10].
Regarding `CCNCC(=O)Nc1ccc(C(=O)OCC)cc1`, the growth is 104% in assay [1]; 96.6% in assay [2]; 110% in assay [3]; 119% in [4]; 124% in [5]; 93.6% in [6]. Moreover, the growth was 102% in [7], 100% in [8], 96.7% in assay [9] and 102% in assay [10].
With `Cc1c(Cl)cccc1NC(=O)CCCl`, the growth in assay [1] was 106%; in assay [2] it was 88.2%; in [3], 108%; in [4], 121%; in [5] it was 112%; in assay [6] it was 97.8%. For the same compound, the growth was 106% in assay [7], 102% in assay [8], 89.2% in assay [9] and 97% in assay [10].
`COc1ccc(-c2nn(-c3cccc(Cl)c3)cc2-c2c(C#N)c(=O)n3[nH]c(-c4ccc(C)cc4)nc3c2C#N)cc1`: the growth in assay [1] is 28.4%; in assay [2], 4.62% (active); in [3], 21.4%; in [4], -2.7% (active); in [5] it was 28.2%; in assay [6], 35.8%. The growth in [7] is 23.6%; in assay [8], 34.8%; in assay [9], 96.9%; in [10], -10.9% (active).
Consider `NS(=O)(=O)Oc1ccc(NC(=O)C2CCCCCC2)cc1`, for which the growth in assay [1] was 117%; in assay [2], 96.1%; in assay [3], 102%; in [4], 103%; in assay [5], 116%; in assay [6] it was 98.5%. The growth in assay [7] is 99%; in [8] it was 98.3%; in assay [9] it was 100%; in assay [10], 108%.
On to `CCN1C(=O)CC(SC2CC(=O)N(CC)C2=O)C1=O` (stereo not given), for which the growth is 101% in assay [1]; 82.7% in [2]; 97.6% in assay [3]; 105% in assay [4]; 111% in assay [5]; 96.1% in assay [6]. The growth was 106% in [7], 100% in assay [8], 100% in assay [9] and 97.6% in [10].
Take `Nc1ccc(CC[C@H]2CCC/C=C/[C@@H]3C[C@H](O)C[C@H]3[C@H](O)/C=C/C(=O)O2)cc1`: the growth in [1] was 16.2%; in assay [2], 11.4%; in assay [3] it was -14% (active); in assay [4], -80.5% (active); in assay [5], -36.3% (active); in assay [6], 10.2%. Moreover, the growth in assay [7] was 13%; in [8], 25.3%; in assay [9], 4.74% (active); in assay [10], 3.35% (active).
Turning to `COc1cc(C)ccc1Oc1nc(Nc2ccc(N3CCOCC3)cc2)ncc1NC(=O)Nc1cc(C(F)(F)F)cc(C(F)(F)F)c1`, the growth is 23.3% in [1]; 40.3% in assay [2]; 108% in assay [3]; 51.5% in [4]; -27.6% (active) in [5]; 49.7% in [6]. The growth in [7] was 60.2%; in assay [8] it was 65.6%; in assay [9], 84.3%; in [10], 73%.
On to `CC(=O)Nc1ccc2c(c1)C(=O)c1cccc(C(=O)O)c1-2`, for which the growth in [1] is 116%; in assay [2], 115%; in assay [3] it was 148%; in [4], 112%; in [5] it was 109%; in assay [6], 104%. Also, the growth in assay [7] was 100%; in assay [8], 106%; in assay [9] it was 105%; in assay [10], 107%.
